“And” between values parts separate entries of the source, which are not always exact repeats. Equal entries are not always repeated. The whole screen tested about 5,500 compounds, of which about 2,000 (36%) were called active. Another 18% or so got no clear call; they are omitted. No stated cut-off is given here; in the data, active means normalized growth mostly below about 0.91 (no sharp cut-off); inconclusive means no clear call, values can overlap the other calls; inactive means mostly above about 0.92. Some of the results follow.
Test: chemical genetic growth profiling, strain panel (AID 1159580);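 further: tested at 20 µM; growth read once vehicle control cultures reached saturation at 30 °C; 1 = growth at the plate median or of vehicle wells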
Settings: S. cerevisiae deletion strains, growth OD

Measured: normalized growth

C=C[C@@](C)(O)CCC1C(=C)C[C@H](OC(C)=O)C2C(C)(C)CCCC12C (stereo partly specified)
inactive: locus YAL013W, strain DEP1, stronger effect = lower value 1.01 | locus YAL021C, strain ccr4, stronger effect = lower value 1.03 | locus YAL026C, strain drs2, stronger effect = lower value 1.03 | locus YAL030W, strain snc1, stronger effect = lower value 1.04 | locus YBL061C, strain skt5, stronger effect = lower value 1.03 | locus YBR009C, strain hhf1, stronger effect = lower value 1 | locus YBR021W, strain FUR4, stronger effect = lower value 0.963 | locus YBR023C, strain chs3, stronger effect = lower value 1.02 | locus YBR171W, strain sec66, stronger effect = lower value 1.01 | locus YBR229C, strain ROT2, stronger effect = lower value 0.972 | locus YBR231C, strain swc5, stronger effect = lower value 1.05 | locus YBR279W, strain paf1, stronger effect = lower value 1.02 | locus YCL011C, strain gbp2, stronger effect = lower value 1.01 | locus YCL016C, strain dcc1, stronger effect = lower value 1.01 | locus YCL029C, strain bik1, stronger effect = lower value 0.981 | locus YCL061C, strain MRC1, stronger effect = lower value 1.01 | locus YCL069W, strain vba3, stronger effect = lower value 1.03 | locus YCR088W, strain abp1, stronger effect = lower value 1.04 | locus YDL005C, strain med2, stronger effect = lower value 1.04 | locus YDL035C, strain GPR1, stronger effect = lower value 0.961 | locus YDL040C, strain nat1, stronger effect = lower value 1.03 | locus YDL074C, strain BRE1, stronger effect = lower value 0.956 | locus YDL101C, strain DUN1, stronger effect = lower value 1.01 | locus YDL185W, strain tfp1, stronger effect = lower value 0.952 | locus YDL192W, strain arf1, stronger effect = lower value 0.976 | locus YDR001C, strain nth1, stronger effect = lower value 1.03 | locus YDR069C, strain doa4, stronger effect = lower value 1.07 | locus YDR101C, strain arx1, stronger effect = lower value 0.977 | locus YDR137W, strain rgp1, stronger effect = lower value 0.99 | locus YDR150W, strain NUM1, stronger effect = lower value 1.07 | locus YDR159W, strain sac3, stronger effect = lower value 1.02 | locus YDR162C, strain NBP2, stronger effect = lower value 0.965 | locus YDR195W, strain ref2 1.06 | locus YDR297W, strain sur2, stronger effect = lower value 1.05 | locus YDR318W, strain mcm21, stronger effect = lower value 1.01 | locus YDR334W, strain swr1, stronger effect = lower value 1.04 | locus YDR335W, strain msn5, stronger effect = lower value 1.03 | locus YDR388W, stronger effect = lower value 1 | locus YDR502C, strain sam2, stronger effect = lower value 1.03 | locus YEL003W, strain gim4, stronger effect = lower value 1.02 | locus YEL037C, strain rad23, stronger effect = lower value 1.02 | locus YEL061C, strain CIN8 (second series), stronger effect = lower value 1.03 | locus YER015W, strain faa2, stronger effect = lower value 1.02 | locus YER016W, strain bim1, stronger effect = lower value 1.03 | locus YER110C, stronger effect = lower value 0.978 | locus YER111C, strain swi4, stronger effect = lower value 1.02 | locus YER155C, strain BEM2 (second series), stronger effect = lower value 0.989 | locus YER155C, strain BEM2, stronger effect = lower value 0.999 | locus YER167W, strain BCK2, stronger effect = lower value 1.01 | locus YFR010W, strain ubp6, stronger effect = lower value 1.05 | locus YGL078C, strain dbp3, stronger effect = lower value 1.03 | locus YGL086W, strain mad1, stronger effect = lower value 1.02 | locus YGL167C, strain pmr1, stronger effect = lower value 1.01 | locus YGL173C, strain kem1, stronger effect = lower value 1.04 | locus YGL227W, strain vid30, stronger effect = lower value 1.03 | locus YGL240W, strain doc1, stronger effect = lower value 1.01 | locus YGL248W, strain PDE1, stronger effect = lower value 1.02 | locus YGL253W, strain hxk2, stronger effect = lower value 1.03 | locus YGR135W, strain pre9, stronger effect = lower value 1.08 | locus YGR252W, strain gcn5, stronger effect = lower value 1.09 | locus YHR013C, strain ard1, stronger effect = lower value 1.02 | locus YHR027C, strain rpn1, stronger effect = lower value 1.04 | locus YHR030C, strain SLT2, stronger effect = lower value 0.929 | locus YHR079C, strain IRE1 (second series), stronger effect = lower value 0.982 | locus YHR079C, strain IRE1, stronger effect = lower value 0.961 | locus YHR094C, strain hxt1, stronger effect = lower value 0.985 | locus YHR129C, strain ARP1, stronger effect = lower value 1 | locus YHR142W, strain chs7, stronger effect = lower value 1 | locus YHR200W, strain rpn10, stronger effect = lower value 1.01 | locus YIL066C, strain RNR3, stronger effect = lower value 0.965 | locus YIL073C, strain SPO22, stronger effect = lower value 0.984 | locus YIL125W, strain kgd1, stronger effect = lower value 0.976 | locus YIR030C, strain dcg1, stronger effect = lower value 0.995 | locus YJL092W, strain hpr5, stronger effect = lower value 1.03 | locus YJL095W, strain BCK1 (second series), stronger effect = lower value 1.03 | locus YJL095W, strain BCK1, stronger effect = lower value 1.06 and 0.951 | locus YJL115W, strain asf1, stronger effect = lower value 1.03 | locus YJL129C, strain trk1, stronger effect = lower value 0.995 | locus YJL134W, strain LCB3, stronger effect = lower value 1 | locus YJL154C, strain vps35, stronger effect = lower value 1.03 | locus YJL164C, strain tpk1, stronger effect = lower value 0.988 | locus YJL166W, strain qcr8, stronger effect = lower value 0.982 | locus YJL168C, strain set2, stronger effect = lower value 1 | locus YJL187C, strain SWE1 (second series), stronger effect = lower value 1.03 | locus YJL187C, strain SWE1, stronger effect = lower value 1.02 | locus YJR066W, strain TOR1, stronger effect = lower value 0.931 | locus YJR075W, strain HOC1, stronger effect = lower value 1.03 | locus YKL009W, strain mrt4, stronger effect = lower value 0.956 | locus YKL068W, stronger effect = lower value 0.975 | locus YKL085W, strain MDH1 (second series), stronger effect = lower value 0.977 | locus YKL085W, strain MDH1, stronger effect = lower value 0.977 | locus YKL160W, strain elf1, stronger effect = lower value 0.995 | locus YKR001C, strain vps1, stronger effect = lower value 0.993 | locus YKR026C, strain gcn3, stronger effect = lower value 1.03 | locus YKR091W, strain srl3, stronger effect = lower value 1.03 | locus YLL001W, strain dnm1, stronger effect = lower value 0.988 | locus YLL026W, stronger effect = lower value 1.03 | locus YLL041C, strain sdh2, stronger effect = lower value 1.02 | locus YLR027C, strain aat2, stronger effect = lower value 0.992 | locus YLR039C, strain RIC1, stronger effect = lower value 1.05 | locus YLR058C, strain SHM2, stronger effect = lower value 1 | locus YLR102C, strain apc9, stronger effect = lower value 0.995 | locus YLR113W, strain HOG1, stronger effect = lower value 0.902 | locus YLR221C, strain rsa3, stronger effect = lower value 1.03 | locus YLR258W, strain gsy2, stronger effect = lower value 1.03 | locus YLR262C, strain YPT6 (second series), stronger effect = lower value 0.978 | locus YLR268W, strain sec22, stronger effect = lower value 0.975 | locus YLR320W, strain mms22, stronger effect = lower value 1.03 | locus YLR330W, strain CHS5, stronger effect = lower value 1 | locus YLR342W, strain FKS1 (second series), stronger effect = lower value 1.04 | locus YLR342W, strain FKS1, stronger effect = lower value 1.03 | locus YLR357W, strain rsc2, stronger effect = lower value 1.01 | locus YLR370C, strain arc18, stronger effect = lower value 1.02 | locus YLR371W, strain rom2, stronger effect = lower value 1.02 | locus YLR384C, strain iki3, stronger effect = lower value 1.03 | locus YLR418C, strain cdc73, stronger effect = lower value 0.98 | locus YML016C, strain PPZ1, stronger effect = lower value 0.999 | locus YML032C, strain rad52, stronger effect = lower value 0.976 | locus YML120C, strain ndi1, stronger effect = lower value 0.984 | locus YML124C, strain tub3, stronger effect = lower value 1 | locus YMR058W, strain fet3, stronger effect = lower value 1.04 | locus YMR078C, strain ctf18, stronger effect = lower value 0.987 | locus YMR125W, strain sto1, stronger effect = lower value 1.05 | locus YMR129W, stronger effect = lower value 1.02 | locus YMR205C, strain PFK2, stronger effect = lower value 0.958 | locus YMR223W, strain ubp8, stronger effect = lower value 0.986 | locus YMR231W, strain pep5, stronger effect = lower value 1.04 | locus YMR307W, strain GAS1, stronger effect = lower value 0.912 | locus YNL067W, strain RPL9B, stronger effect = lower value 1.04 | locus YNL071W, strain lat1, stronger effect = lower value 0.928 | locus YNL153C, strain GIM3, stronger effect = lower value 1.02 | locus YNL183C, strain NPR1, stronger effect = lower value 0.918 | locus YNL209W, strain ssb2, stronger effect = lower value 1.03 | locus YNL233W, strain BNI4, stronger effect = lower value 1.02 | locus YNL248C, strain rpa49, stronger effect = lower value 1.03 | locus YNL250W, strain rad50, stronger effect = lower value 0.989 | locus YNL271C, strain bni1, stronger effect = lower value 1 | locus YNL298W, strain CLA4, stronger effect = lower value 1 | locus YNL307C, strain MCK1, stronger effect = lower value 0.996 | locus YNL322C, strain KRE1 (second series), stronger effect = lower value 0.984 | locus YNR049C, strain mso1, stronger effect = lower value 1.03 | locus YNR052C, strain pop2, stronger effect = lower value 1.02 | locus YOL006C, strain TOP1, stronger effect = lower value 1.02 | locus YOL012C, strain htz1 1.3 | locus YOL147C, strain pex11, stronger effect = lower value 1 | locus YOR001W, strain rrp6, stronger effect = lower value 1.02 | locus YOR061W, strain CKA2, stronger effect = lower value 0.971 | locus YOR069W, strain VPS5, stronger effect = lower value 1.01 | locus YOR070C, strain gyp1, stronger effect = lower value 1 | locus YOR080W, strain dia2, stronger effect = lower value 1.04 | locus YOR083W, strain WHI5, stronger effect = lower value 0.976 | locus YOR106W, strain vam3, stronger effect = lower value 0.986 | locus YOR136W, strain idh2, stronger effect = lower value 1.01 | locus YOR144C, strain elg1, stronger effect = lower value 0.995 | locus YOR184W, strain ser1, stronger effect = lower value 0.928 | locus YOR231W, strain MKK1, stronger effect = lower value 0.917 | locus YOR265W, strain rbl2, stronger effect = lower value 1.04 | locus YOR270C, strain vph1, stronger effect = lower value 0.963 | locus YOR290C, strain snf2, stronger effect = lower value 0.946 | locus YOR316C, strain cot1, stronger effect = lower value 0.997 | locus YPL051W, strain arl3, stronger effect = lower value 0.996 | locus YPL078C, strain atp4, stronger effect = lower value 0.976 | locus YPL106C, strain sse1, stronger effect = lower value 1.01 | locus YPL240C, strain hsp82, stronger effect = lower value 1.02 | locus YPL256C, strain CLN2, stronger effect = lower value 0.95 | locus YPR119W, strain clb2, stronger effect = lower value 1 | locus YPR141C, strain kar3, stronger effect = lower value 0.993 | locus YPR163C, strain tif3, stronger effect = lower value 1.01 | locus YPR167C, strain met16, stronger effect = lower value 0.996 | strain wtn01, stronger effect = lower value 0.958
active: locus YDR392W, strain spt3, stronger effect = lower value 0.562

Source: PubChem BioAssay AID1159580 (chemical genetic matrix, 2015)
